# Measurements published in PubChem BioAssay (NCATS).
# Inconclusive results are not listed. Where a call stands in place of a potency, no number is given. Active and inactive are the calls of the source. Calls follow the shape of the dose curve; as a rule, active = well fitted inhibition curve with a large enough effect in the signal ratio, with a control signal flat (not every such curve was filed as active); inconclusive = small, poorly fitted or top-dose-only effect, or effect the other way, or a change in a side signal; inactive = no such curve, though single readings can be large or run the other way; the % refers to the signal ratio.
# Target: Peroxisome proliferator-activated receptor delta (Homo sapiens) (UniProt Q03181)
# Sequence (Q03181 whole entry, looked up): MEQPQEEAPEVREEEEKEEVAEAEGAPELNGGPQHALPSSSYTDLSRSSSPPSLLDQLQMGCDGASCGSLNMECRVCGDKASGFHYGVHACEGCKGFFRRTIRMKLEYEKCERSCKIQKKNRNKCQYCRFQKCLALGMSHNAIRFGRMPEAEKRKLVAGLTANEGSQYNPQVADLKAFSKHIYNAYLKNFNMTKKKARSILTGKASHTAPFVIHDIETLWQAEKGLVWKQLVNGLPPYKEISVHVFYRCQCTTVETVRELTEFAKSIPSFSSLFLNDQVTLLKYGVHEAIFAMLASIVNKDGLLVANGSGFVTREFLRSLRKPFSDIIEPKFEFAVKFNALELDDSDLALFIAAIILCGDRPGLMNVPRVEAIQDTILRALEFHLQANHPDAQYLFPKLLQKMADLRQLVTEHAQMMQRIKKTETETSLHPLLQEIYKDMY
# Experiment: qHTS assay for small molecule antagonists of peroxisome proliferator-activated receptor delta signaling (AID 588535)
# Conditions: HEK293T PPARd-UAS-bla, beta-lactamase FRET ratio, 18 h; series mostly up to 76.7 µM
# Excerpt: NIH Chemical Genomics Center [NCGC] U.S. Environmental Protection Agency [EPA] National Institutes of Environmental Health Sciences [NIEHS] National Toxicology Program [NTP] NCGC Assay Overview The Peroxisome proliferator-activated receptors (PPARs) are lipid-activated transcription factors of the nuclear receptor superfamily with three distinct subtypes namely PPAR alpha, PPAR delta (also called PPAR beta) and PPAR gamma. All these subtypes heterodimerizes with Retinoid X receptor (RXR) and have different physiological functions. […] This role of PPAR delta implicates the potential use of its ligands in the treatment of metabolic disorders.
# NCGC Assay Protocol Summary Using a beta-lactamase reporter-gene under control Peroxisome Proliferator-Activated Receptor delta (PPAR-delta) response element, a cell-based assay [GeneBLAzer (PPAR-delta-UAS-bla assay developed by Invitrogen] was used to measure PPAR-delta ligands signaling. GeneBLAzer PPAR-delta-UAS-bla HEK293T cells were used with assay medium containing 2% charcoal/dextran FBS. The assay was performed in clear bottom black Greiner 1536-well plates. Library compounds were measured for their ability to inhibit the reporter gene activity. Compounds were screened in a titration series in 1536-well format. The fluorescence intensity (405 nm excitation, 460/530 nm emission) was measured using an EnVision plate reader. […] Concentration-response titration points for each compound were fitted to the Hill equation yielding concentrations of half-maximal inhibition (IC50) and maximal response (efficacy) values. qHTS protocol for PPAR-delta beta-lactamase assay in antagonist mode [Step] [Parameter] [Value] [Description] 1. Reagent; 5 uL; 4000 cells/well 2. Incubation; 37 C for 5 hrs 3. Compounds; 23 nL; 0.59 nM to 92 uM 4. […] Incubation; 37 C for 18 hrs 7. Detection reagent; 1 uL of CCF4-dye 8. Incubation; RT for 2 hrs 9. Detection; Fluorescence; Envision plate reader
row,SMILES,Potency
1,ClCBr,inactive
2,c1nc[nH]n1,inactive
3,NC(=S)Nc1ccccc1,inactive
4,C=CC1CC=CCC1 (stereo not given),inactive
5,COP(N)(=O)SC (stereo not given),inactive
6,CNC(=O)O/N=C/C(C)(C)SC,inactive
7,C=CC(N)=O,inactive
8,C[N+](C)(C)Cc1ccccc1,inactive
9,ClC(Cl)(Cl)c1ccccc1,inactive
10,ClC(Cl)=C(Cl)C(Cl)=C(Cl)Cl,inactive
11,COc1ccc(N)cc1,inactive
12,Cc1ccc([N+](=O)[O-])cc1C,inactive
13,S=C=Nc1cccc2ccccc12,inactive
14,CC(C)(c1ccccc1)c1ccc(O)cc1,inactive
15,CC(C)Nc1nc(Cl)nc(NC(C)C)n1,inactive
16,Cc1cccc([N+](=O)[O-])c1,inactive
17,CC(C)(OO)c1ccccc1,inactive
18,CC(C)N1C(=O)c2ccccc2NS1(=O)=O,inactive
19,CCCCCCCCCc1ccc(O)cc1,inactive
20,CC(Cl)Cl,inactive

row,SMILES,Potency
1,C=CCOC(=O)c1ccccc1N,inactive
2,Oc1ccc(Cl)cc1Cl,inactive
3,C=CC(C)=O,inactive
4,CC(O)CCl (stereo not given),inactive
5,O=C(O)C1C2CCC(O2)C1C(=O)O (stereo not given),inactive
6,Brc1ccccc1,inactive
7,O=C(Cl)C(Cl)(Cl)Cl,inactive
8,O=[N+]([O-])c1cccc2ccccc12,inactive
9,CNC(=O)Oc1cccc2c1OC(C)(C)O2,inactive
10,Brc1ccc(Oc2cc(Br)c(Br)cc2Br)c(Br)c1,inactive
11,CCCOC(=O)c1ccccc1C(=O)OCCC,inactive
12,CCCCOCCOP(=O)(OCCOCCCC)OCCOCCCC,inactive
13,C=C(C)C(=O)OCC1CO1 (stereo not given),inactive
14,Nc1ccccc1Cl,inactive
15,CCC[CH2][Sn]([Cl])([Cl])[Cl],inactive
16,CNC(=O)Oc1ccccc1OC(C)C,inactive
17,N#Cc1c(Cl)cccc1Cl,inactive
18,CC(C)(C)OOC(C)(C)C,inactive
19,C1CCC2CCCCC2C1 (stereo not given),inactive
20,O=NN(c1ccccc1)c1ccccc1,inactive
